# From PubChem
# BAZ2B block: inhibitors of human BAZ2B bromodomain | 4.4% of 360,000 active | Potency, µM (doses to about 114 µM), without a hit: at the highest dose activity change, negative = inhibition, usual class: inhibitors | AlphaScreen BAZ2B-H3K14Ac peptide displacement | AID 504333 | Q9UIF8; note: % is set by controls: 0 for no effect and ±100 for the full control effect; nearly all actives have a fitted effect of over 60% in size
#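 AlphaScreen displacement of biotin-H3(5-23)K14Ac peptide (50 nM final) from BAZ2B (50 nM final) in PBS pH 7.4, 0.01% Tween-20; complex preformed 30 min RT, then compounds (top 110 uM) 30 min RT, beads 20 min dark.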
# G9a block: G9a (human) methyltransferase inhibition. Q96KQ7. G9a H3K9 monomethylation, AlphaScreen, 2 h. Potency, µM (titrated, usually from 102 µM), without a hit: at the highest dose activity, negative = inhibition, hits mostly inhibitors. 8.8% of 350,000 active; note: % is set by controls: 0 for no effect and ±100 for the full control effect; nearly all actives have a fitted effect of over 75% in size
#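 Readings reflect AlphaScreen signal from monomethyl-H3K9 antibody detection. HMT at 20 nM; substrate b-H3K9 500 nM; cofactor SAM 20 uM; 2 h RT reaction; compounds tested as titrations in qHTS with 15 min preincubation.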
# JMJD2A Tudor inh: blocks the human JMJD2A Tudor domain. Potency, µM (highest dose often 114 µM), without a hit: at the highest dose activity change, negative = inhibition, most hits filed as inhibitors. AlphaScreen JMJD2A-Tudor / H3K4me3 peptide binding. 4.4% of 390,000 active; note: % is set by controls: 0 for no effect and ±100 for the full control effect; nearly all actives have a fitted effect of over 50% in size
# Target sequence (O75164 whole entry, looked up, the tested form may be a part): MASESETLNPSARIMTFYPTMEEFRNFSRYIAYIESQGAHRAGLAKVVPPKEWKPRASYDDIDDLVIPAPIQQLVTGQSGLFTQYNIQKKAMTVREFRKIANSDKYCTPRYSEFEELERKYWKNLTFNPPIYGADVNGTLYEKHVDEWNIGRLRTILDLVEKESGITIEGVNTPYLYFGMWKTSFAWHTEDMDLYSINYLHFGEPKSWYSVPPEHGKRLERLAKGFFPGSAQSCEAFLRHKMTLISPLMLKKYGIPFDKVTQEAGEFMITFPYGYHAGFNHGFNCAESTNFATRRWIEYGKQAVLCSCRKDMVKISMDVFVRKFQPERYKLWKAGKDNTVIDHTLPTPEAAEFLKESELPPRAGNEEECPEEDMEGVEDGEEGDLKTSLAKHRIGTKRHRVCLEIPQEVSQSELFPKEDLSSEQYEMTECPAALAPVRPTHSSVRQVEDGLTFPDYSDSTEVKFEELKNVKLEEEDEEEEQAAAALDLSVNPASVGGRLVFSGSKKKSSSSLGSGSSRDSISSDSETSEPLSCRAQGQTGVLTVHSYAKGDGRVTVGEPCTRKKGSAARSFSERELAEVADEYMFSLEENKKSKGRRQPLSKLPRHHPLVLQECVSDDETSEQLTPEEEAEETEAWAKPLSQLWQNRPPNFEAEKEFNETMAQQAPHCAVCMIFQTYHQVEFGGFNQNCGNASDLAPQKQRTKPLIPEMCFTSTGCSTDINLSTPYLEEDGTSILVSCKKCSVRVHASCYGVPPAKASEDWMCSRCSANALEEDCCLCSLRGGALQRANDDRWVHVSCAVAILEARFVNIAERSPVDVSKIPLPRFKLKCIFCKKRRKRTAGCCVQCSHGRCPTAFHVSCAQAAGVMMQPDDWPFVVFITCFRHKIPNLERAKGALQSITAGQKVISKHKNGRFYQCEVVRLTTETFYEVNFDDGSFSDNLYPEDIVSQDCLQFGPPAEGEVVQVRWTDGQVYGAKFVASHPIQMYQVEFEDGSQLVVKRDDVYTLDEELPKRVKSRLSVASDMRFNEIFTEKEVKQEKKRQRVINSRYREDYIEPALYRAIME
# HP1b binding inh: HP1-beta chromodomain-methylated histone interaction inhibition; 0.56% of 390,000 active; P83916; Potency, µM (titrated, usually from 114 µM), inactives show at the highest dose activity change, negative = inhibition, most hits filed as inhibitors; AlphaScreen HP1-beta / biotin-H3K9me3 peptide binding; AID 540317; note: nearly all actives have a fitted effect of over 70% in size
#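 AlphaScreen: HP1-beta (50 nM) preformed 30 min with biotin-H3(1-18)K9me3 peptide (50 nM) in PBS pH 7.4, 0.01% Tween-20. Compound added for 30 min at RT, then streptavidin donor/nickel chelate acceptor beads (10 ug/mL) for 30 min.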
# Sfp PPTase inh: inhibitors of Bacillus subtilis Sfp phosphopantetheinyl transferase; Q9F4F7; Biochemical Sfp PPTase activity, qHTS; Potency, µM, without a hit: largest response in the series, negative = inhibition, most hits filed as inhibitors; 3.5% of 310,000 active;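 note: the enzyme is Sfp with the accession as filed and its product quenches rhodamine fluorescence; 0% = enzyme reaction without inhibitor and -100% = no enzyme wells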
#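 Sfp 15 nM + cpd, 15 min RT; start w/ rhodamine-CoA 5 uM, BHQ-2-YbbR 12.5 uM (final); 50 mM Hepes pH 7.6, 10 mM MgCl2, 0.01% NP-40, 0.01% BSA; read 525/598 nm at 0 and 30 min.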
# An asterisk follows results filed as active; ? = inconclusive; / = no result given; ! = not confirmed by another sample; [ ] = remark or other dose. Compounds with a hit are over-represented: about 12% of the library has one in this group of screens. Calls come from the whole dose curve; as a rule, active = well fitted curve in the direction sought with a large enough effect; inconclusive = small, poorly fitted or top-dose-only effect, or another doubt; inactive = no such curve, though single readings can be large; an effect the other way counts as inactive or inconclusive. Potency is the fitted concentration of half-maximal effect.
SMILES,BAZ2B block,G9a block,JMJD2A Tudor inh,HP1b binding inh,Sfp PPTase inh
COc1ccc(C2CC(=O)c3cc(-c4nc(-c5ccc(Cl)cc5)cs4)c(=O)[nH]c3C2)cc1OC (stereo not drawn),?,-38%[59 µM],3%,36%,/
CCOc1ccccc1-c1n[nH]c(=S)o1,?,1.8µM*,40µM*,16%,-8%
COCCN1C(=O)C(=O)/C(=C(/O)c2ccc(C)cc2)C1c1ccccn1 (stereo not drawn),-31%,50µM*,-35%,9%,2%
Cc1ccc2c(ccc[n+]2CC(=O)c2ccccc2)c1,7%,-4%[59 µM],-16%,28%,9%
COc1cccc(-n2c(SCc3cc(=O)oc4cc(O)c(O)cc34)nc3ccccc3c2=O)c1,35µM*,?,40µM*,?,-16%
Cc1cc(NC(=O)CSc2nnc(-c3ccc(O)cc3)o2)no1,-2%,/,-28%,41%,-10%
CCCCNc1c(-c2cccc(-c3ccc(OC)cc3)c2)nc2ccc(C)cn12,45µM*,10%[2.33 µM],25µM*,-14%,/
COc1ccc(-c2cccc(NS(=O)(=O)c3cccc([N+](=O)[O-])c3)c2)nn1,3%,?,-22%,-11%,/
CCOC(=O)/C(=N/Nc1ccc(OC)cc1)Sc1nnc(CCc2ccccc2)n1-c1ccccc1,-34%,?,-35%,1%,-10%
Cn1c(=O)c(C(=O)CN2CCCCC2)c(N)n(Cc2ccccc2)c1=O,1%,27%[59 µM],-4%,21%,4%
COCCNc1nc(C)nc2c1nc(-c1ccccc1)n2CCN1CCCCC1,/,/,/,/,30%
Cc1cc(NC(=O)CN2CCN(c3ccc(O)cc3)CC2)no1,-11%,15%[0.501 µM],89µM*,?,79µM*
Cc1ccc(-c2csc(NC(=O)/C=C/c3cccs3)n2)cc1C,-34%,3%[59 µM],2%,26%,5%
Cc1ccc(OCc2nnc(SCc3nc4ccccc4[nH]3)n2Cc2ccco2)cc1,?,14µM*,?,11%,13%
O=C1C[C@@H](c2ccc(O)c(O)c2)Oc2cc(O[C@H]3O[C@@H](CO)[C@H](O)[C@@H](O)[C@@H]3O)cc(O)c21,/,/,/,/,-26%
Nc1ccc(NC2C[C@@H](C(=O)O)NC2=O)cc1 (stereo partly drawn),-22%,50µM*,-15%,35%,15%
COc1ccc(Cc2nc3ccc(C(=O)N(C)Cc4nccs4)cc3o2)cc1OC,-8%,/,?,-3%,1%
COCCCNCCCCOc1ccc(Br)cc1C,?,10µM*,20µM*,?,-2%
CC1CCC(NC(=O)c2ccc(/C=C3\Oc4ccccc4N(C)C3=O)cc2)CC1 (stereo not drawn),11%,-6%,/,/,-2%
CSc1ccc(C(=O)c2[nH]c(=O)[nH]c2C)cc1,-1%,11µM*!,-23%,11%,-12%
CCCOc1ccc(CC(=O)NCCc2ccccc2)cc1OC,4%,7%,-7%,28%,3%
COc1ccc(C(=O)Nc2ccc(OCc3cc(=O)n4ccsc4n3)cc2)cc1OC,3%,-1%[59 µM],-5%,40%,/
Cc1ccc(C(=O)N(CCN2CCCCC2)CC2CCCN(C3CCCC3)C2)s1 (stereo not drawn),-14%,-8%,-10%,5%,12%
CCOC(=O)c1c(C)n(C)c2ccc(O)c(CN3CCC(C)CC3)c12,7%,?,-19%,5%,-3%
Cc1ccc(/C=C2\SC(=S)N(CC3CCCO3)C2=O)o1 (stereo not drawn),32µM*,5.6µM*,35µM*,32µM*,10µM*
SMILES,BAZ2B block,G9a block,JMJD2A Tudor inh,HP1b binding inh,Sfp PPTase inh
Brc1ccc(-c2csc(N3CCOCC3)n2)cc1,-24%,?,-14%,24%,-13%
Cc1cc(C)nc(Nc2nc(=O)c3ccccc3s2)n1,-4%,40µM*,-10%,17%,?
O=S(=O)(NNC(=S)NCC1CCCO1)c1cc(Cl)ccc1Cl (stereo not drawn),-17%,11%,-2%,20%,5%
O=C1CS/C(=N/N=C/c2ccccc2)N1c1ccc(O)cc1,10%,/,-14%,21%,10%
CCOP(=O)(c1ccccc1)C(O)c1ccc([N+](=O)[O-])cc1 (stereo not drawn),-22%,-2%[0.501 µM],-13%,15%,13%
COc1cccc(NC2c3ccccc3C(=O)N2Cc2ccco2)c1 (stereo not drawn),-36%,50µM*,?,9%,?
O=C(Nc1c(F)cc(F)cc1Br)c1ccco1,-8%,?,-8%,18%,50µM*
COc1ccc(C(CCNCc2ccc(OC(C)C)cc2)C(C)C)cc1 (stereo not drawn),-8%,5%,-11%,22%,3%
O=C(O)Cc1sc(Nc2cccc3ccccc23)nc1-c1ccc(F)cc1,-23%,45µM*,-12%,4%,1%
CSCCC(NC(=O)c1cc(C)oc1C)C(=O)O (stereo not drawn),3%,32µM*,6%,36%,-24%
O=c1c2ccccc2cnn1Cc1n[nH]c(=S)n1-c1ccc(Cl)cc1,-8%,1.8µM*,22µM*,20%,13%
Cc1cccc(NC(=O)C(=O)C2C(=O)Nc3ccccc32)c1 (stereo not drawn),-13%,45µM*,-35%,29%,13%
Cc1cccc(NC(=O)c2ccc(F)c(S(=O)(=O)NCc3ccco3)c2)c1,?,50µM*,-27%,16%,-6%
Clc1cccc(OCCCn2ccnc2)c1,-8%,/,-9%,11%,7%
CCC1(C)Cc2nc3sc(C(=O)O)c(N)c3cc2CO1 (stereo not drawn),0%,3.5µM*,50µM*,24%,28µM*
C[C@]12CCC[C@H](O1)c1c(cc3c(c1O)C(=O)c1c(O)cc(O)cc1C3=O)O2,/,/,35µM*,?,/
CCOC(=O)N1CCN=C1SCc1ccc(Cl)c(Cl)c1,206%,285%,40%,62%,6%
COc1cc(-c2cc3n(C)c(C)c(CCC(=O)O)c(=O)n3n2)cc(OC)c1OC,/,-30%[59 µM],-19%,9%,/
Cc1cccc(-n2cc(-c3ccccc3)c3c(=O)[nH]cnc32)c1,45µM*,?,79µM*,?,-15%
O=C1C2CC=CCC2C(=O)N1c1ccc(N2CCN(c3ccccn3)CC2)c([N+](=O)[O-])c1 (stereo not drawn),8.9µM*,?,?,2%,-9%
CC1(C)CC(=O)C=C(Nc2ccc(F)cc2)C1,-8%,19%[12.7 µM],1%,25%,-4%
CN(Cc1ccccc1)S(=O)(=O)c1ccc(NC(=O)c2ccccc2C(=O)O)cc1,/,/,3%,38%,/
O=S(=O)(Nc1cc(O)cc2cccnc12)c1ccc(Cl)s1,/,/,79µM*,/,-25%
O=C(Cc1nc2ccccc2[nH]1)c1ccc(Cl)cc1,-3%,4%,-19%,18%,16%
Cc1cc(C)c2c(c1)c(C)cc1nnc(SCc3ccccc3C#N)n12,?,-34%[59 µM],-16%,32%,/
Cc1ccc(/C(O)=C/C(=O)C(=O)NNC(=O)C(O)(c2ccccc2)c2ccccc2)cc1,50µM*,-10%[59 µM],?,13%,2%
CCCN(CCC)C1=N/C(=C\c2ccco2)C(=O)N1c1ccccc1,50µM*,?,-23%,1%,35µM*
COC(=O)N/N=C/c1sc(N2CCCCC2)nc1-c1cccs1,?,50µM*,?,16%,22µM*
